Among the data in ChEMBL document CHEMBL4513216, “Probing the Open Global Health Chemical Diversity Library for Multistage-Active Starting Points for Next-Generation Antimalarials” (ACS Infect Dis, 2020) are INHIBITION values, retold here.

The campaign covered roughly 65,000 compounds. About 2,100 (3.2%) showed an effect of 50% or more. The median lay at about -52%. The sample as a whole holds a higher share of strong results than the screen did.

The subject of the assay is Plasmodium falciparum. As to the kind of experiment: Screen against P. falciparum Asexual Blood Stage (ABS), at 5uM. It is filed as functional, Dd2. The settings on record: tested at 5 uM.
`c1ccc(Cc2nnc(CN3CCc4cncnc4C3)o2)cc1`: the INHIBITION is given as 63.6%. Under `Cc1csc(C(=O)N2CC(S(=O)(=O)C3CCCCC3)C2)c1` stands -52%. On to `CCc1c(C)nc2ccccc2c1N1CCC(NC(C)=O)CC1`, for which the INHIBITION is recorded as 24.4%. Under `CCn1nc(C)c(CN2CCC(c3ccn[nH]3)C2)c1C` (stereo not given) stands -30.2%; under `CCC(CN1CCCC1)n1cncc1-c1cnn(Cc2ccccc2)c1` (stereo not given), 44.8%; under `Cn1ncc2c1NC(=O)CC2c1ccccc1Br` (stereo not given), -46.4%. With `CC1(C(=O)NCc2cccnc2Oc2ccc(F)cc2F)CCCNC1` (stereo not given) the figure was 21.1%. Consider `NC(CC1CCCC1)c1ccccc1` (stereo not given), for which the INHIBITION is listed as 66.7%. Under `Cc1cccc2c(CCNC(=O)NCCC[S+](C)[O-])c[nH]c12` (stereo not given) stands -85.3%; under `O=S(=O)(Cc1ccccc1CN1CC[C@H](CO)[C@H](O)C1)c1ccccc1`, 16.9%; under `CC1CCN(CCCNS(=O)(=O)c2cccc(F)c2)CC1`, 54.9%. `NC(=O)c1cc(C2CCCN(CCCOc3ccc(F)cc3)C2)n[nH]1` (stereo not given): the INHIBITION is -96.5%.

Turning to `Cc1noc(C)c1CN1CCN(c2ccnc(-c3ccccc3)n2)CC1`, the INHIBITION was -33.7%. With `CN(C)C(=O)CN1C[C@H]2CC[C@@H](C1)N(Cc1cccc(Cl)c1Cl)C2` the figure was 30.9%; with `O=C(NC1CC1)N1CCOCC2(C1)CN(c1ccccc1)C(=O)CO2` (stereo not given), -77.9%; with `Cc1ccc2c(c1)CN(C(=O)c1ccccc1F)C(CN(C)C)CO2` (stereo not given), 50.4%. Consider `CN(C)c1ncc(CNC(=O)Nc2ccccc2C(F)(F)F)n1C`, for which the INHIBITION was -113%. For `Cc1nc[nH]c1-c1nccn1CCN1CCOC1=O`, the INHIBITION was -38.9%. Under `CN(Cc1csc(-c2cnn(C)c2)n1)CC1CCN(CCO)CC1` stands -6.54%; under `O=S(=O)(Cc1cccc(Cl)c1)CC(O)Cn1cccn1` (stereo not given), -0.894%; under `O=C(N1CCc2ccccc2CC1)C1(O)Cc2ccccc2C1`, 58.7%. Under `CC(C)NC(=O)CCNC(=O)CCc1cc(Cl)cs1` stands -9.13%. Turning to `CC(C)N(C)[C@@H]1CCN(Cc2ccoc2)[C@H]1Cc1ccccc1`, the INHIBITION is on record as 13.7%. With `O[C@@H]1C[C@H]2CN(CC3CCCCC3)[C@H](Cc3ccccc3)CN2C1` the figure was 37.6%; with `CCN(C)C1COC2(CCN(C(=O)c3ccc(Cl)cc3)CC2)C1` (stereo not given), 2.64%. With `COc1ccc(-n2ccc(CNCc3ccc(OC)c(O)c3)n2)cc1` the figure was -17.9%; with `COc1nccnc1-c1cc(NC2CCCC2)nc2[nH]ccc12`, 18.8%. Under `Fc1cccc(N2C[C@H]3CCN(c4cccnc4)C[C@H]3C2)c1` stands 13.9%; under `COc1ccc(C(NCc2ccc(C#N)cc2)C2CC2)cc1` (stereo not given), 60.9%; under `CCS(=O)(=O)CCNC1CCN(c2nc3ccc(Cl)cc3s2)CC1`, -52%.

Consider `N#Cc1ccc(C2CC(=O)Nc3c2cnn3C2CCCC2)cc1` (stereo not given), for which the INHIBITION came out at 53.3%. Under `CCCc1cc(NCCN2CCNC2=O)n2nccc2n1` stands -34.9%. Under `CN1C(=O)c2cccc(NC(=O)c3cccc(S(C)(=O)=O)c3)c2C1=O` stands -15.8%. Under `Cc1cc(N2CCC(Cc3ccccc3)CC2)nc(-c2ccncc2)n1` stands -64.9%.

Consider `COc1ncc(C2(O)CCN(Cc3c(F)cccc3F)CC2)c(OC)n1`, for which the INHIBITION is 13.1%. Under `O=C(NCCN1CCOCC1)C(OC1CCCC1)c1ccccc1` (stereo not given) stands -78%; under `OC1(CN2CCC(Oc3cccc(C(F)(F)F)c3)CC2)CNCCOC1` (stereo not given), 64.7%. Under `CCC(=O)Nc1cccc(OCC(=O)N2C[C@H]3CC[C@H]2C3)c1` stands -137%; under `Cc1csc2ncnc(N3CCC(Cn4cc(C(C)(C)N)nn4)CC3)c12`, 35%; under `CC(CNC(=O)c1cc(Cl)ccc1F)N1CCCC1` (stereo not given), 12.4%. On to `CC(C)c1[nH]c2ncccc2c1CN1CCC(O)CC1`, for which the INHIBITION is on record as -59.2%. With `O=C(N[C@@H]1CNCCC[C@H]1O)c1ccc(OCCN2CCCC2)cc1` the figure was -65.9%; with `CN(C)c1cc2c(nn1)CCN(C(=O)c1ccc(-n3cccn3)nc1)C2`, -129%; with `Cc1cc(C)n(CC2CCCN2Cc2ncc(C(C)(C)C)o2)n1` (stereo not given), -80.1%. Consider `O=C(Nc1cccnc1-n1cccn1)N1CCCC(N2CCCC2)C1` (stereo not given), for which the INHIBITION is 26.8%. With `CS(=O)(=O)c1ccc(CN2CCCCC2c2cccc(F)c2)cc1` (stereo not given) the figure was -36.8%; with `COc1ncccc1CNCc1c(C(C)C)nn(C)c1N(C)C`, 11%. Under `NC(=O)C1CCN(c2nc3nccc(-c4ccncc4)c3c(=O)[nH]2)CC1` stands -23%.

`Cc1cnn(CC2CCCN2C(=O)c2ccc(OC(C)C)nc2)c1` (stereo not given): the INHIBITION is given as -94.7%. With `CCOCC1CN(Cc2cccnc2OC)Cc2cnn(C)c21` (stereo not given) the figure was -60.6%.

On to `COC(=O)c1ccc(S(=O)(=O)NCc2cccnc2N(C)C)cc1`, for which the INHIBITION is listed as -8.55%. Under `O=C(C(CNCc1cccs1)c1ccccc1)N1CCOCC1` (stereo not given) stands 7.93%. Consider `CN(C)C(=O)CN1C[C@H]2CC[C@@H](C1)N(C/C=C/c1ccc(F)cc1)C2`, for which the INHIBITION is recorded as 43.5%. As to `CC(=O)N1[C@H](Cn2cncn2)C[C@@H]2CN(Cc3ccncc3)CC[C@@H]21`, the INHIBITION is -149%. In the case of `CSCC(CCO)NC(=O)Nc1cc(F)ccc1C` (stereo not given), the INHIBITION came out at -130%. With `O=C(C[C@@H]1COC[C@H]2CN(C3CCCC3)C[C@@H]12)N1CCCCO1` the figure was -31.2%; with `Cc1cnc(N2CCC3(CC2)CC3CNC(=O)C2CCC2)nc1` (stereo not given), -57.8%. As for `COc1ccc2c(c1)OCC(CNc1cc(N)nc(SC)n1)C2` (stereo not given), the INHIBITION is -50.7%. Regarding `COc1ncccc1CNCc1c(C(C)C)nn(C)c1OC`, the INHIBITION was -29.9%. On to `COc1ccc(S(=O)(=O)C2CCN(C(=O)c3cc(C)cs3)CC2)cc1`, for which the INHIBITION is reported as -23.3%. Under `Cc1cnn(C2CCCN(C(=O)c3cn(-c4ccccc4)nn3)C2)c1` (stereo not given) stands -119%.

Consider `Cc1nc(CN2CC[C@@H](OCC3CC3)[C@@H]2Cc2cccnc2)cs1`, for which the INHIBITION is listed as 6.96%. Take `COCCNC(=O)CN(C)C(C)c1nc(C)no1` (stereo not given): the INHIBITION is recorded as -63.5%. With `CC1CCCN(Cc2ccc(C(N)=O)cc2)C1` (stereo not given) the figure was -118%; with `CO[C@@H]1CCN(Cc2ccc(C)o2)[C@H]1Cc1ccccc1`, -45.5%. Under `Cc1nnc(Nc2cccc(C3CCN(Cc4ncc[nH]4)CC3)n2)s1` stands 31.6%; under `CS(=O)(=O)N1CC2(CCCN(CC3CC3)C2)Cc2ccccc21` (stereo not given), 69.8%. Under `O=S(=O)(c1cccs1)N1CCCC2(COCCN(c3cccnc3)C2)C1` (stereo not given) stands -39.7%; under `c1cnc(N2CCCC3(CCN(CC4CCOC4)CC3)C2)nc1` (stereo not given), 56.4%; under `COCCNC(=O)c1ccc2c(=O)n3c(nc2c1)CCCC3`, -68%. Regarding `O=C(CN1CCCC1Cn1cccn1)NCCC1=CCCCC1` (stereo not given), the INHIBITION was -61.8%. On to `O=C1CNc2ncnc(N3CCN(c4ccccc4F)CC3)c2N1`, for which the INHIBITION is recorded as -21.3%. With `c1ccc2c(NC3CCc4ncnn4C3)ncnc2c1` (stereo not given) the figure was -38%. Under `c1ccc(Cc2noc(CCNC3CCOC4(CCOCC4)C3)n2)cc1` (stereo not given) stands -43.3%; under `CN(Cc1ccc(F)cc1)C(=O)c1ccoc1CN1CCNC(=O)C1`, -169%. As for `CCCNC(=O)c1cccc(CNCc2csc(C(C)C)n2)c1`, the INHIBITION is recorded as -48.2%. For `COCC1CN(c2ncccn2)Cc2cnn(CC3CC3)c21` (stereo not given), the INHIBITION was -16.5%. Under `O=C(CC1CC1)N[C@@H]1CN(C(=O)c2ccsc2)C[C@@H]2CCCO[C@@H]21` stands -17.8%; under `COc1ccc(-c2ccc(C3CNCCO3)nc2)cc1` (stereo not given), 65%. For `Cn1cc(CN2CCCN(C(=O)c3cc(Cl)cn3C)CC2)cn1`, the INHIBITION was -7.21%. With `Cc1cc(C[C@@H]2CCC[C@H]2NCc2ccccc2C(F)(F)F)on1` the figure was 15.6%; with `COCCN1CCN(CCCS(=O)(=O)c2ccccc2)CC1C` (stereo not given), -121%. Under `N#Cc1cccc(C(=O)N2CCN(c3ncccn3)CC2)c1` stands -150%; under `Nc1ccc(CC2CCCN(Cc3c[nH]cn3)C2)nn1` (stereo not given), -87%; under `COC[C@]1(O)CCN(C2CCN(c3ccc(F)c(F)c3)CC2)CC1(C)C`, 63.1%. Under `COCCCC1CCCN(Cc2c(C)ccc3ncccc23)C1` (stereo not given) stands 37.2%; under `CN(C)C(=O)CN1CCCC1c1cccc(Cc2ccccc2F)n1` (stereo not given), 68.8%; under `CC(C)c1nc(C2CCCN2CCS(=O)(=O)c2ccccc2)no1` (stereo not given), -158%.

On to `CC(C)Nc1nc2c(cc1C(=O)NCC1CC1)CCN(CC1CC1)CC2`, for which the INHIBITION was -7.32%. Under `COc1cc(CNCCn2ccnc2)cc2c1OCO2` stands -86.4%; under `c1ccc2c(c1)CCN(c1nc(-c3ccncc3)nc3c1CCNC3)C2`, 61.6%. For `CS(=O)(=O)NCCCN1CCCCC1c1cc2ccccc2[nH]1` (stereo not given), the INHIBITION came out at 58.9%. With `COc1ccc2[nH]cc(CCNC(=O)C3CCCN(C(C)=O)C3)c2c1` (stereo not given) the figure was -30%.

For `Clc1cc(Cl)cc(OCCN2CCC(n3cncn3)CC2)c1`, the INHIBITION is reported as 33.8%.

For the compound `CN1CCC(c2cccc(Cc3ccccc3)n2)CC1`, the INHIBITION was 3.76%. With `O=c1occ(CN2CCCCCC2)c(O)c1CN1CCCCCC1` the figure was 55.5%. As for `CC(C)Oc1ccccc1-c1cc(CN)ccc1F`, the INHIBITION was 60.3%. With `Cc1cccc2c1ccn2CCC(=O)Nc1c2c(nn1C)CSC2` the figure was -53.4%. Regarding `NCC(c1ccccc1)N1CCc2sccc2C1` (stereo not given), the INHIBITION amounted to 57.9%. With `CCOCCN1C[C@H](c2cccc(OC)c2)[C@@H](N)C1` the figure was -3.38%; with `Cc1nccn1-c1ccc(N2CCC(N[C@H](C)C(C)C)CC2)cc1`, -49.6%. Under `Cn1cc(S(=O)(=O)NCCc2ccsc2)cn1` stands -97%. With `CCOC(=O)c1ccccc1NC(=O)CN(C)Cc1ccccc1Cl` the figure was 8.05%.

Turning to `Cc1c(C(C)NC(=O)N2CCN(C3CCCC3)CC2)cnn1C` (stereo not given), the INHIBITION is -70.2%.

In the case of `COCCNC(=O)Nc1ccc(-n2cncn2)c(F)c1`, the INHIBITION is reported as -29%.
